Source: PubChem (National Center for Advancing Translational Sciences (NCATS))
KDM5B inhibitor: blocks human KDM5B histone demethylase activity; AID 1347165; 220,000 tested, 2.6% active; KDM5B demethylase, FDH-coupled NADH fluorescence (FDH is formaldehyde dehydrogenase); Potency, µM (top dose mostly 57.7 µM), hits mostly inhibitors; active = well fitted inhibition curve with a large enough effect; also: 0% is about no effect; nearly all actives have a fitted effect of over 70% in size
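Inhibition is measured as reduced NADH fluorescence generation from FDH coupling to formaldehyde release. Truncated KDM5BΔAP at 200 nM final acts on H3K4me3 peptide (12.5 µM in substrate mix) in pH 7.5 HEPES buffer with Tween-20, 30 min, room temperature.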
* hit, by the source's call; ! = a repeat was not active. The entries come from a sample that favours hits as a whole. Potency is read from the fitted curve at half-maximal effect.

What do the screens show for `CN(C)C[C@@H]1CN(Cc2cccnc2)C[C@H]1NC(=O)c1ccc(F)c(Cl)c1`?
KDM5B inhibitor: inactive

What do the screens show for `CC(=O)c1c(-c2ccc(Cl)cc2)nc2n(CCN3CCOCC3)c3ccccc3n12`?
KDM5B inhibitor: inactive

How did COC1CCC(C(=O)N2CCc3c(n(Cc4cccnc4)n(-c4ccccc4)c3=O)C2)CC1 (centres undefined) do in these assays?
KDM5B inhibitor: inactive

What do the screens show for `O=C(c1ccncc1)N1CC2CCC(C1)N2Cc1ccc(-c2ccsc2)cc1`?
KDM5B inhibitor: inactive

What do the screens show for `CCCCN1CCN(C(=O)c2cc(-c3ccncc3)nc3ccccc23)CC1`?
KDM5B inhibitor: inactive

How did O=C(NC1CCCc2ccccc21)c1ncc(Cl)c(Cl)c1Cl (centres undefined) do in these assays?
KDM5B inhibitor: inactive

Results for CN(C)C(=S)c1cc(C(C)(C)C)c(O)c(C(C)(C)C)c1 ?
KDM5B inhibitor: inactive

What do the screens show for `COCCN1CC(CO)C2(CCN(Cc3c[nH]c4ccccc34)CC2)C1` (centres undefined)?
KDM5B inhibitor: inactive

What do the screens show for `CCOC(=O)C1=C(C)NC(=O)NC1c1cccc(Oc2ccc(Cl)cc2)c1` (centres undefined)?
KDM5B inhibitor: inactive

How did O=C(NCC1CC1)c1ccc(CN2C(=O)NC3(CCS(=O)(=O)CC3)C2=O)cc1 do in these assays?
KDM5B inhibitor: inactive

Results for Cc1nc2ccccc2c(-c2ccccc2)c1C(=O)/C=C/c1ccccc1 ?
KDM5B inhibitor: inactive

Results for c1ccc(-c2cccc(-n3ccnc3-c3cc4n(n3)CCCNC4)c2)nc1 ?
KDM5B inhibitor: inactive

What do the screens show for `Cc1[nH]c2ccc(C(=O)N3CCC(C(=O)N4CCCC4)CC3)cc2c1C`?
KDM5B inhibitor: inactive

What do the screens show for `O=c1cc(-c2ccncc2)oc2c(-c3ccc(CO)cc3)nccc12`?
KDM5B inhibitor: 35.5µM*

How did Cc1noc2c(N3CC[S+](=O)([O-])CC3)cc(-c3ccccc3)nc12 do in these assays?
KDM5B inhibitor: inactive

What do the screens show for `Clc1cccc(Nc2ncnc3onc(-c4cccc(Cl)c4)c23)c1`?
KDM5B inhibitor: inactive

How did O=C(CCc1cc(Cl)no1)N1CCc2nc3cc(-c4ccccc4)[nH]n3c(=O)c2C1 do in these assays?
KDM5B inhibitor: 7.94µM*

Results for CCCN1CCN(C(=O)c2cc(NC(=O)C3CCC3)cc3nc(C)ccc23)CC1 ?
KDM5B inhibitor: 22.4µM*

How did O=C(CCCc1ccccc1)NCC(=O)N1CCN(c2ccccn2)CC1 do in these assays?
KDM5B inhibitor: 28.2µM*

How did Cc1cn2nc(C(=O)NCc3ccc(Cl)cc3)cc2c(N(C)Cc2ccccc2)n1 do in these assays?
KDM5B inhibitor: 14.1µM*

What do the screens show for `COc1cncc(Nc2ncc(-c3cccnc3)c3c2OCC3)c1`?
KDM5B inhibitor: inactive

How did CC1(C)C2CCC1(C(=O)Nc1cccc(C(F)(F)F)c1)c1nc(C#N)c(C#N)nc12 (centres undefined) do in these assays?
KDM5B inhibitor: inactive

Results for Cc1nnc(-c2cc(-c3cccc(CO)c3)ccn2)n1CCN1CCOCC1 ?
KDM5B inhibitor: inactive

Results for O=C1N(Cc2ccc(Cl)cc2)CCCN1c1ccc(C(=O)N2CCc3ccccc32)cc1 ?
KDM5B inhibitor: inactive

How did CCn1ccc2cc(S(=O)(=O)N3CCC(C(=O)NCc4ccco4)CC3)ccc21 do in these assays?
KDM5B inhibitor: inactive

Results for CN1CCN(c2ccc(-c3cc4c(ccn4C)c(C(=O)NCC4CCC(=O)N4)n3)cc2)CC1 (centres undefined) ?
KDM5B inhibitor: inactive

Results for O=C(c1cc[nH]c(=O)c1)N1C[C@@H](CO)[C@H](c2ccccn2)C1 ?
KDM5B inhibitor: 22.4µM*

How did CNC(=O)c1cc(-c2ccccc2F)cc2c1OCCN2Cc1cccnc1 do in these assays?
KDM5B inhibitor: 39.8µM*

What do the screens show for `Cc1nn(C)c2nc(C3CC3)cc(C(=O)N3CCN(c4ncccn4)CC3)c12`?
KDM5B inhibitor: inactive

Results for Cn1cc(-c2cnc3[nH]cc(CC(=O)Nc4cccc(F)c4)c3c2)cn1 ?
KDM5B inhibitor: 28.2µM*

How did CCOC(=O)N1CCN(c2nccc(-c3ccccn3)n2)CC1 do in these assays?
KDM5B inhibitor: inactive

What do the screens show for `O=C(c1cccc([N+](=O)[O-])c1)N1CCc2c(c3ccccc3n2CC2CC2)C1`?
KDM5B inhibitor: inactive

Results for Cc1ccc(NC2CCCN(C(=O)CCN3CCCCO3)C2)cc1C (centres undefined) ?
KDM5B inhibitor: inactive

How did CCn1cc(C(=O)c2cc(F)ccc2O)cc1-c1nc2ccccc2c(=O)[nH]1 do in these assays?
KDM5B inhibitor: inactive

What do the screens show for `Cc1ccc(S(=O)(=O)CC(=O)c2cccc(Cl)c2)cc1`?
KDM5B inhibitor: inactive

What do the screens show for `Cc1cn2nc(C(=O)Nc3cccc(F)c3C)cc2c(N2CCCC2)n1`?
KDM5B inhibitor: 25.1µM*

How did Cc1nnc(-c2cc(-c3ccc(N4CCOCC4)cc3)ccn2)n1Cc1ccccc1 do in these assays?
KDM5B inhibitor: 20µM*

Results for Cc1ccc2c(C)c(CCC(=O)Nc3ccc(C)c(F)c3)c(=O)oc2c1 ?
KDM5B inhibitor: inactive

What do the screens show for `Cc1ccc(F)c(S(=O)(=O)N(Cc2nccn2C)C2CC2)c1`?
KDM5B inhibitor: inactive

Results for O=C(c1ccccc1)N1CCC2(Cc3ccccc3NC2=O)C1 (centres undefined) ?
KDM5B inhibitor: inactive

What do the screens show for `O=C(Cc1cccs1)NCCc1csc(-c2ccccc2)n1`?
KDM5B inhibitor: inactive

Results for C[C@]1(CO)[C@H]2Cc3sc(NC(=O)c4c(F)cccc4F)nc3[C@@H](CC(=O)O)[C@]2(C)CC[C@H]1O ?
KDM5B inhibitor: inactive

How did C[C@@H]1C(=O)O[C@H]2[C@H]1CC[C@@]1(C)Cc3sc(NS(=O)(=O)c4ccc(Cl)cc4)nc3[C@@H](C)[C@H]21 do in these assays?
KDM5B inhibitor: inactive

How did COCC(=O)Nc1nc2c(s1)C[C@@H]1[C@](C)(CO)[C@H](O)CC[C@@]1(C)[C@@H]2CC(=O)N1CCC(C)CC1 do in these assays?
KDM5B inhibitor: inactive

How did COCC(=O)NC1CCN(Cc2nnnn2-c2ccccc2)CC1 do in these assays?
KDM5B inhibitor: inactive

How did O=S1(=O)CCN2C(c3ccc(Cl)cc3Cl)=CSC2=N1 do in these assays?
KDM5B inhibitor: inactive

What do the screens show for `O=C(Cc1ccc(Cl)cc1)N1CCC2(CC1)NC(=O)N(c1ccccc1Cl)N2`?
KDM5B inhibitor: inactive

Results for O=C(NCc1ccccc1S(=O)(=O)N1CCOCC1)c1ccc(F)cc1 ?
KDM5B inhibitor: inactive

What do the screens show for `Cc1ccc(-c2ccc3nnc(CNC(=O)c4ccc[nH]4)n3n2)cc1C`?
KDM5B inhibitor: inactive

How did O=C(c1ccccn1)N1CC(CO)C2(CCNCC2)C1 (centres undefined) do in these assays?
KDM5B inhibitor: inactive

How did COc1ccc(CCN(C)C2CCCN(c3ncccc3C#N)C2)cc1OC (centres undefined) do in these assays?
KDM5B inhibitor: 25.1µM*

What do the screens show for `COC(=O)CNC(=O)c1nc(-c2cccc(C(F)(F)F)c2)c2cnccn12`?
KDM5B inhibitor: 28.2µM*

Results for CN(C)S(=O)(=O)c1ccc2c(c1)cc(C(=O)NCCc1ccco1)n2C ?
KDM5B inhibitor: inactive

How did Cc1nc(N2CCOCC2)cc(N2CCN(C(=O)c3cccc(C(F)(F)F)c3)CC2)n1 do in these assays?
KDM5B inhibitor: inactive

What do the screens show for `Fc1cccc(Cl)c1CSc1nc2ncccc2o1`?
KDM5B inhibitor: inactive

What do the screens show for `Cc1ccc2c(c1)SC(C(=O)Nc1ccc(C)c(C)c1)C2` (centres undefined)?
KDM5B inhibitor: inactive

How did N#Cc1cccc(CSc2nnnn2-c2cccc(F)c2)c1 do in these assays?
KDM5B inhibitor: inactive

Results for O=C(Nc1cccc(Cl)c1)C1CC2CCCC(C1)C2=O (centres undefined) ?
KDM5B inhibitor: inactive

How did COc1ccc(C(=O)Nc2ccc3oc(C)nc3c2)c(OC)c1OC do in these assays?
KDM5B inhibitor: inactive

What do the screens show for `CCc1ccc2nc(-c3ccc(C)o3)cc(C(=O)O)c2c1`?
KDM5B inhibitor: inactive
